Experimental data from PubChem BioAssay.
Calls of active or inactive are those of the source.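 The calls were made as follows, unless noted: active = fluorescence slope higher than the sample average by over 3 SD (cut at about -0.22 in these data, passing the limit was not always enough); inactive = the rest.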

system: not listed separately; assay: inhibitors of E-selectin induction by TNFa, primary screen, imaging, HUVEC, immunofluorescence, MLSMR starter and 10KST1 sets (AID 487;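 active = visually confirmed hit in the image check and inhibition above 20%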;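 as to inhibition: signal is fraction of cell area covered by stained E-selectin grains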;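 as to nuclei count: 100% = median nuclei count of all wells on the same plate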); conditions: HUVEC TNFalpha-induced E-selectin immunofluorescence imaging, at 2 µM; inhibition: stronger effect = higher value; nuclei count: measured here: cell number, toxicity

Compound | inhibition | nuclei count
N#Cc1c(/N=C/c2ccco2)sc2c1CCC2 | -12.4% (inactive) | 104%
Cc1cccc(C)c1OCc1nnc2c3cnn(C)c3ncn12 | -299% (inactive) | 125%
Cc1cc2ncn(C(=O)N3CCOCC3)c2cc1C | -61.7% (inactive) | 122%
COCCCn1c2nc3ccccc3nc2c2c(=O)n(-c3ccccc3OC)cnc21 | 16.9% (inactive) | 102%
Cc1nc2ccc(NC(=O)N3CCSCC3)cc2s1 | -93.4% (inactive) | 96.5%
CCn1c(SCC(=O)NCc2ccco2)nc2c(c1=O)SC(C)C2 (stereo not given) | -14.8% (inactive) | 115%
COc1nc(OC)nc(N2CCC(NC(=O)C(Cc3ccc(C(C)C)cc3)NC(C)=O)CC2)n1 (stereo not given) | -10.4% (inactive) | 130%
Cc1nc2ccccn2c1C(=O)NCCCN1CCOCC1 | 11.8% (inactive) | 102%
CN1C(=O)CC(C(=O)Nc2ccc(F)cc2)SC1=Nc1ccc2c(c1)OCO2 (stereo not given) | -15.7% (inactive) | 118%
Clc1ccc(Cl)c(-c2nn3c(COc4ccccc4)nnc3s2)c1 | -81.1% (inactive) | 139%
c1ccc(-n2nnnc2OCCOc2nnnn2-c2ccccc2)cc1 | -5.3% (inactive) | 83.1%
c1ccc(CNc2ccc3c(c2)ncn3C2CCCCC2)nc1 | -12.5% (inactive) | 97%
Cn1c(Cc2csc(N)n2)nnc1SCC(=O)NCc1ccccc1 | -12.6% (inactive) | 118%
CC(=O)c1cc2c(=O)c3cc(C)ccc3oc2nc1C | -96.2% (inactive) | 187%
O=C(Nc1cccnc1N1CCOCC1)c1ccco1 | -56.6% (inactive) | 109%
Cc1ccc(NC(=O)Cn2cccc2)cc1Cl | -4.1% (inactive) | 103%
Cc1cc(NC(=O)Cn2cnc3c(cnn3C(C)(C)C)c2=O)no1 | 7% (inactive) | 102%
CCCn1c2c(c(O)c(C(=O)NC)c1=O)CCCC2 | -40.9% (inactive) | 112%
CCOC(=O)c1ccc(NC(=O)CC2SC(=NC)N(C)C2=O)cc1 (stereo not given) | -14.5% (inactive) | 110%
CCCn1c2ccccc2c2nnc(SCC(=O)Nc3ncccn3)nc21 | -10.4% (inactive) | 98.8%

Compound | inhibition | nuclei count
c1ccc(-c2cc(-c3nc(-c4ccccn4)no3)c3ccccc3n2)cc1 | -171% (inactive) | 140%
O=C(O)C1CCCN1C(=O)Nc1ccc(F)cc1 (stereo not given) | -32.7% (inactive) | 98.5%
COc1ccc(Nc2nc(OC)nc(N3CCN(c4ccc(OC)cc4)CC3)n2)cc1 | -14.1% (inactive) | 100%
CCCC1CC(C)(C(=O)Cn2[nH]c(=O)ccc2=O)OC1=O (stereo not given) | -76% (inactive) | 104%
CCOC(=O)N1CCN(C(=O)c2ccc3nc4cc(Cl)ccc4c(=O)n3c2)CC1 | 17.6% (inactive) | 118%
CCCCCOC(=O)CSc1nnc(-c2cc(OC)c(OC)c(OC)c2)o1 | -73.6% (inactive) | 119%
Cc1cc(=O)n(CC(C)C)c(O)c1C#N | -11.8% (inactive) | 109%
Oc1ccccc1C1=Nc2nc3ccccc3n2C(c2ccccc2)C1 (stereo not given) | -49.5% (inactive) | 102%
O=S(=O)(c1ccc2c(c1)OCCO2)N(Cc1ccc(F)cc1)Cc1nnc(-c2cccs2)o1 | -14.4% (inactive) | 119%
CCCNC(=O)c1c(N)n(-c2cc(OC)cc(OC)c2)c2nc3ccccc3nc12 | -89.1% (inactive) | 135%
COc1ccc2cc(C#N)c(NC(C)C)nc2c1 | -23.1% (inactive) | 108%
Cc1c(NC(=O)CN2c3cccc4cccc(c34)S2(=O)=O)c(=O)n(-c2ccccc2)n1C | -119% (inactive) | 141%
COc1ccc(C2CC(=O)c3c(C)nc(N4CCN(c5ccccc5)CC4)nc3C2)cc1 (stereo not given) | 29.4% (inactive) | 108%
COc1cc(CC(=O)NCc2ccc3c(c2)OCO3)cc(OC)c1OC | -43.8% (inactive) | 124%
O=C(CCCC(=O)N(CC(=O)NC1CCCCC1)Cc1ccc2c(c1)OCO2)Nc1ccccn1 | -237% (inactive) | 110%
CCCOc1ccc(/C(O)=C2/C(=O)C(=O)N(CCCOC)C2c2ccncc2)cc1 (stereo not given) | 1.9% (inactive) | 108%
Cc1cc(NC(=O)CCC(=O)N(CCc2ccccc2)C(C(=O)NC2CCCC2)c2ccco2)no1 (stereo not given) | 6.8% (inactive) | 101%
CCC(=O)OC1(C#CCOc2ccc(OC)cc2)CCN(C)CC1 | -43.3% (inactive) | 142%
CCCS(=O)(=O)N1CCC(C(=O)N2CCCC2)CC1 | -70.4% (inactive) | 107%
O=C(CS(=O)(=O)Cc1ccccc1)N1CCc2ccccc2C1 | -110% (inactive) | 124%

target: Voltage-gated potassium channel subunit beta-2 (Rattus norvegicus) (UniProt P62483); assay: KvBeta enzyme negative modulators, primary screen, biochemical, NADPH fluorescence (AID 622); conditions: recombinant KvBeta, 4-cyanobenzaldehyde reduction, at 10 µM, stronger effect = higher value;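 also: slope of raw intensity against log time taken from 70 to 1610 s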
Sequence (P62483 whole entry, looked up): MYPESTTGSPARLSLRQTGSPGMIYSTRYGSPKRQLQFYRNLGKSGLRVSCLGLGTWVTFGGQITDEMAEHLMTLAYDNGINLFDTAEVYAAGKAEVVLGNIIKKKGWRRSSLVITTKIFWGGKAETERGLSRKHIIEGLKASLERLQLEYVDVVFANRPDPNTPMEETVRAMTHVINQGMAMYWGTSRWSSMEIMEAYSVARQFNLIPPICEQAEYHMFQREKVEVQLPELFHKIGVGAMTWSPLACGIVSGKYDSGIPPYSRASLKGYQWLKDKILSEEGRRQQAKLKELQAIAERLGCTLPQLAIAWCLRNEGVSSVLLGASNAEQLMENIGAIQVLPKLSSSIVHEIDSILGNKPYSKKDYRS

Compound | fluorescence slope
N#Cc1c(/N=C/c2ccco2)sc2c1CCC2 | -0.507 (inactive)
Cc1cccc(C)c1OCc1nnc2c3cnn(C)c3ncn12 | -0.533 (inactive)
Cc1cc2ncn(C(=O)N3CCOCC3)c2cc1C | -0.572 (inactive)
COCCCn1c2nc3ccccc3nc2c2c(=O)n(-c3ccccc3OC)cnc21 | -0.457 (inactive)
Cc1nc2ccc(NC(=O)N3CCSCC3)cc2s1 | -0.535 (inactive)
CCn1c(SCC(=O)NCc2ccco2)nc2c(c1=O)SC(C)C2 (stereo not given) | -0.4 (inactive)
COc1nc(OC)nc(N2CCC(NC(=O)C(Cc3ccc(C(C)C)cc3)NC(C)=O)CC2)n1 (stereo not given) | -0.486 (inactive)
Cc1nc2ccccn2c1C(=O)NCCCN1CCOCC1 | -0.461 (inactive)
CN1C(=O)CC(C(=O)Nc2ccc(F)cc2)SC1=Nc1ccc2c(c1)OCO2 (stereo not given) | -0.269 (inactive)
Clc1ccc(Cl)c(-c2nn3c(COc4ccccc4)nnc3s2)c1 | -0.546 (inactive)
c1ccc(-n2nnnc2OCCOc2nnnn2-c2ccccc2)cc1 | -0.562 (inactive)
c1ccc(CNc2ccc3c(c2)ncn3C2CCCCC2)nc1 | -0.58 (inactive)
Cn1c(Cc2csc(N)n2)nnc1SCC(=O)NCc1ccccc1 | -0.58 (inactive)
CC(=O)c1cc2c(=O)c3cc(C)ccc3oc2nc1C | -0.346 (inactive)
O=C(Nc1cccnc1N1CCOCC1)c1ccco1 | -0.221 (inactive)
Cc1ccc(NC(=O)Cn2cccc2)cc1Cl | -0.324 (inactive)
Cc1cc(NC(=O)Cn2cnc3c(cnn3C(C)(C)C)c2=O)no1 | -0.573 (inactive)
CCCn1c2c(c(O)c(C(=O)NC)c1=O)CCCC2 | -0.566 (inactive)
CCOC(=O)c1ccc(NC(=O)CC2SC(=NC)N(C)C2=O)cc1 (stereo not given) | -0.48 (inactive)
CCCn1c2ccccc2c2nnc(SCC(=O)Nc3ncccn3)nc21 | -0.551 (inactive)

Compound | fluorescence slope
c1ccc(-c2cc(-c3nc(-c4ccccn4)no3)c3ccccc3n2)cc1 | -0.265 (inactive)
O=C(O)C1CCCN1C(=O)Nc1ccc(F)cc1 (stereo not given) | -0.301 (inactive)
COc1ccc(Nc2nc(OC)nc(N3CCN(c4ccc(OC)cc4)CC3)n2)cc1 | -0.555 (inactive)
CCCC1CC(C)(C(=O)Cn2[nH]c(=O)ccc2=O)OC1=O (stereo not given) | -0.515 (inactive)
CCOC(=O)N1CCN(C(=O)c2ccc3nc4cc(Cl)ccc4c(=O)n3c2)CC1 | -0.0121 (inactive)
CCCCCOC(=O)CSc1nnc(-c2cc(OC)c(OC)c(OC)c2)o1 | -0.363 (inactive)
Cc1cc(=O)n(CC(C)C)c(O)c1C#N | -0.581 (inactive)
Oc1ccccc1C1=Nc2nc3ccccc3n2C(c2ccccc2)C1 (stereo not given) | -0.539 (inactive)
O=S(=O)(c1ccc2c(c1)OCCO2)N(Cc1ccc(F)cc1)Cc1nnc(-c2cccs2)o1 | -0.543 (inactive)
CCCNC(=O)c1c(N)n(-c2cc(OC)cc(OC)c2)c2nc3ccccc3nc12 | -0.367 (inactive)
COc1ccc2cc(C#N)c(NC(C)C)nc2c1 | -0.495 (inactive)
Cc1c(NC(=O)CN2c3cccc4cccc(c34)S2(=O)=O)c(=O)n(-c2ccccc2)n1C | -0.442 (inactive)
COc1ccc(C2CC(=O)c3c(C)nc(N4CCN(c5ccccc5)CC4)nc3C2)cc1 (stereo not given) | -0.574 (inactive)
COc1cc(CC(=O)NCc2ccc3c(c2)OCO3)cc(OC)c1OC | -0.519 (inactive)
O=C(CCCC(=O)N(CC(=O)NC1CCCCC1)Cc1ccc2c(c1)OCO2)Nc1ccccn1 | -0.479 (inactive)
CCCOc1ccc(/C(O)=C2/C(=O)C(=O)N(CCCOC)C2c2ccncc2)cc1 (stereo not given) | -0.29 (inactive)
Cc1cc(NC(=O)CCC(=O)N(CCc2ccccc2)C(C(=O)NC2CCCC2)c2ccco2)no1 (stereo not given) | -0.483 (inactive)
CCC(=O)OC1(C#CCOc2ccc(OC)cc2)CCN(C)CC1 | -0.61 (inactive)
CCCS(=O)(=O)N1CCC(C(=O)N2CCCC2)CC1 | -0.611 (inactive)
O=C(CS(=O)(=O)Cc1ccccc1)N1CCc2ccccc2C1 | -0.529 (inactive)
